Potency and affinity values are given separately. Calls of active or inactive are those of the source.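 How the source made its calls: active means fitted half-maximal dose no more than twice the top valid tested dose, for compounds that lower signal; inconclusive means fit invalid, or curve flat with activity between -70 and -30; inactive means potency past limit, curve flat within ±30, or signal increasing.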
The compounds below were run against NAD-dependent protein deacylase sirtuin-5, mitochondrial (Homo sapiens) (UniProt Q9NXA8) (assay: blockers of sirtuin-5 peptide desuccinylation – biochemical, fluorescence imaging, cherry-pick, set 6, dose response (AID 720597;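 further: lower AMC signal can also come from blocking the trypsin step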)). Details: Purified SirT5, succinyl-peptide-AMC/trypsin fluorescence; series mostly up to 15 µM.
Sequence of NAD-dependent protein deacylase sirtuin-5, mitochondrial (Homo sapiens) (Q9NXA8 whole entry, looked up): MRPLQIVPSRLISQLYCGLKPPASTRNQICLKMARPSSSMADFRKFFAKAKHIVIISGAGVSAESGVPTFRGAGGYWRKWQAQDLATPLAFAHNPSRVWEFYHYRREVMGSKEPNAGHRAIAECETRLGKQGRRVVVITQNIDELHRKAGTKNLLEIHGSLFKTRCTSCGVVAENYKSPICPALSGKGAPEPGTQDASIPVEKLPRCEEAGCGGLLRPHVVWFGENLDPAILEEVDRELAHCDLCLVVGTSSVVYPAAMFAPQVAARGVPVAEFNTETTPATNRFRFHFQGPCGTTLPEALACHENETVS

outcome, inactive:
O=C(CC1CC1)N1CC2(C1)[C@@H](c1ccccc1)[C@@H](CO)N2Cc1cccc(F)c1
CC(C)CC#Cc1ccc2c(c1)O[C@H](CN(C)C(=O)NC1CCCC1)[C@@H](C)CN([C@@H](C)CO)S2(=O)=O
COCC(=O)N(C)C[C@H]1[C@H](c2ccccc2)[C@@H](CO)N1C(=O)Cc1ccncc1
O=C(CCN1CCCCC1)N[C@@H]1CC[C@H](CC(=O)N2CCC(Cc3ccccc3)CC2)O[C@@H]1CO
CCN1[C@H](C(=O)NCc2ccccc2)[C@@H](CO)[C@@H]2Cn3c(ccc(-c4ccncc4)c3=O)[C@@H]21
Cc1ccc(S(=O)(=O)N(C)C[C@H]2Oc3ncc(-c4ccncc4)cc3C(=O)N([C@@H](C)CO)C[C@@H]2C)cc1
C/C=C/c1ccc2c(c1)O[C@H](CN(C)Cc1cccc(F)c1)[C@H](C)CN([C@H](C)CO)S2(=O)=O
COc1ccc(NC(=O)Nc2ccc3c(c2)C(=O)N([C@@H](C)CO)C[C@@H](C)[C@@H](CN(C)Cc2ccncc2)O3)cc1
C[C@H]1CN([C@@H](C)CO)C(=O)c2cc(NC(=O)CCC(F)(F)F)ccc2O[C@H]1CN(C)Cc1ccc(C(F)(F)F)cc1
COc1ccc(S(=O)(=O)Nc2ccc3c(c2)CC(=O)N([C@@H](C)CO)C[C@@H](C)[C@H](CN(C)S(=O)(=O)c2ccc(C)cc2)O3)cc1
C[C@H](CO)N1C[C@H](C)[C@H](CN(C)C(=O)NC2CCCCC2)Oc2ccc(NC(=O)Nc3ccccc3)cc2C1=O
COc1ccc(S(=O)(=O)N(C)C[C@H]2OCCCC[C@H](C)Oc3ccc(NS(=O)(=O)c4ccc(C)cc4)cc3C(=O)N([C@H](C)CO)C[C@H]2C)cc1

Source: PubChem BioAssay AID720597 (Broad Institute, 2013)
